In PubChem BioAssay (Tox21):
Inconclusive results are not listed. Entries that show only a call come without a potency. Activity calls are given as the source filed them. The call rests on the fitted dose curve; in most records, active means well fitted inhibition curve with a large enough effect in the repeat runs; inconclusive means weak or mixed curves; inactive means flat fitted curve, though single readings scatter.

Molecular target: Luciferin 4-monooxygenase (Photinus pyralis) (UniProt P08659)
Sequence (P08659 whole entry, looked up): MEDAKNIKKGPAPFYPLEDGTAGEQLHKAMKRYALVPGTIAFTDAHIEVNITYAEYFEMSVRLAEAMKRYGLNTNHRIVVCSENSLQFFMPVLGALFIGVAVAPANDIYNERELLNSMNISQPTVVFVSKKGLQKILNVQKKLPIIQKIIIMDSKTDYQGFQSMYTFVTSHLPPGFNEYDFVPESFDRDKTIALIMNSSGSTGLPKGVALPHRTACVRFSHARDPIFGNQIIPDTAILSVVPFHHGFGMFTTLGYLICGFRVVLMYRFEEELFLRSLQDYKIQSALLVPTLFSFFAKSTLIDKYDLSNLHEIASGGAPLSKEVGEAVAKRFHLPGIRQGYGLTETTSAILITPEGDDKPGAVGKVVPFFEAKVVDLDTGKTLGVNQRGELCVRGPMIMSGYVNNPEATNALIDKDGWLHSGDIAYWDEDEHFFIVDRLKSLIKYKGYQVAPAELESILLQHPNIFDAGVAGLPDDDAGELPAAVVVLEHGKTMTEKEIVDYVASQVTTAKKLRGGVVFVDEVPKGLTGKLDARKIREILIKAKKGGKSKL
Experiment: qHTS assay to identify small molecule inhibitors of firefly luciferase (AID 1224835); further: nearly all actives have a fitted effect of over 25% in size
Conditions: purified P. pyralis luciferase, luminescence inhibition; series mostly up to 115 µM
In short: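 Inhibition of purified Photinus luciferase is measured by luminescence. Substrate levels (D-luciferin, ATP) sit at their KM values. Each compound is tested in a concentration series.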

SMILES	Potency
OCC(O)CCl (stereo not given)	inactive
CNCC(O)c1ccc(O)cc1 (stereo not given)	inactive
Cl[C@H]1OCCO[C@@H]1Cl	inactive
O=C(O)CCCc1ccc(N(CCCl)CCCl)cc1	inactive
N#CN=C(N)N	inactive
N#Cc1cccc(C#N)c1	inactive
COC(C)(C)CCCC(C)C/C=C/C(C)=C/C(=O)OC(C)C (stereo not given)	inactive
Nc1cccc(Cl)c1	inactive
Clc1cnc(Oc2ccc(Oc3ncc(Cl)cc3Cl)cc2)c(Cl)c1	inactive
Cc1cc(O)ccc1Cl	inactive
C=CCN=C=S	inactive
Cc1ccc(O)c(C)c1	inactive
CSc1nnc(C(C)(C)C)c(=O)n1N	inactive
Cc1cc(Cl)ccc1OC(C)C(=O)O (stereo not given)	inactive
O=[N+]([O-])c1ccc(Cl)c(Cl)c1	inactive
FC(F)(F)c1ccc(Cl)cc1	inactive
CNC(=O)Oc1cccc2ccccc12	inactive
Sc1ccccc1	inactive
CNC(=O)O/N=C/C(C)(C)S(C)=O (stereo not given)	inactive
CCNc1nc(Cl)nc(NC(C)C)n1	inactive
O=[N+]([O-])c1cc([As](=O)(O)O)ccc1O	inactive
O=C(O)Cc1ccccc1	inactive
CN(C)C(=O)Nc1cccc(C(F)(F)F)c1	inactive
CC(C)c1cccc(C(C)C)c1O	inactive
CNC(=O)O/N=C/C(C)(C)SC	inactive
CC(C)CCCCCCOC(=O)c1ccccc1C(=O)OCCCCCCC(C)C	inactive
C=CC#N	inactive
O=C(O)C1C(C(=O)O)C2(Cl)C(Cl)=C(Cl)C1(Cl)C2(Cl)Cl (stereo not given)	inactive
Cc1cccc(N)c1	inactive
CN(C)NC(=O)CCC(=O)O	inactive
